{"source": "PubChem BioAssay (Tox21)", "note": "Several values for one entry are separate records, joined by “and”; a condition that tells them apart may be missing. Equal entries are not always repeated. Records with an inconclusive call do not appear. Entries that show only a call come without a potency. Activity calls are given as the source filed them. Calls follow the shape of the dose curve; as a rule, active = well fitted cell-killing curve with a large enough effect in the repeat runs; inconclusive = weak or mixed curves, or effect the other way; inactive = flat fitted curve, though single readings scatter. Potency is read from the fitted curve at half-maximal effect."}
{"test": "Nuclear factor erythroid 2-related factor 2/antioxidant responsive element (Nrf2/ARE) small molecule agonists: qHTS cell viability counter screen in human keratinocytes (AID 1919968); also: nearly all actives have a fitted effect of over 55% in size", "details": "KeratinoSens HaCaT ARE cells viability, CellTiter-Fluor, 24 h; series mostly up to 92.4 µM", "source_text": "U.S. Tox21 Program National Center for Advancing Translational Sciences [NCATS] Division of Preclinical Innovation [DPI] U.S. Environmental Protection Agency [EPA] National Institutes of Environmental Health Sciences [NIEHS] National Toxicology Program [NTP] U.S. Food and Drug Administration [FDA] Tox21 Assay Overview: Oxidative stress has been implicated in the pathogenesis of a variety of diseases ranging from cancer to neurodegeneration. The antioxidant response element (ARE) signaling pathway plays an important role in the amelioration of oxidative stress. The KeratinoSens (Givaudan, Switzerland) is an in vitro test method which quantifies luciferase induction as a measure of activation of Keap1-Nrf2-antioxidationt/electrophile response element (ARE) dependant pathway in HaCaT human keratinocytes stably transfected with a selectable plasmid. The KeratinoSens assay is a cell-based assay with a reporter cell line to detect potential skin sensitizers by their ability to induce the Nrf2/ARE-response. The activation of the report gene under culture conditions can be detected by ONE-Glo Luciferase Assay System (Promega, Madison, WI). This cell line has been used to screen the Tox21 10K compound library to identify agonists that induce oxidative stress. The cytotoxicity of the Tox21 compound library against the KS-ARE cell line was tested in parallel by measuring the cell viability using CellTiter- Fluor assay system (Promega, Madison, WI) in the same wells.\nTox21 Assay Protocol Summary: HaCaT derived cell line KeratinoSens were dispensed at 1,500 cells/5uL/well in 1536-well white wall/solid bottom plates using a Multidrop Combi (ThermoFisher Scientific, Waltham, MA) dispenser. After the assay plates were incubated at 37 C/5% CO2 for 5 h, 23 nL of compounds dissolved in DMSO, positive controls or DMSO only was transferred to the assay plate by a pintool workstation (Kalypsys, San Diego, CA). The plates were incubated at 37 C/5% CO2 for 23 h, followed by addition of 1uL/well of CellTiter-Fluor reagent into the assay plates using a Flying Reagent Dispenser (Aurora Discovery, San Diego, CA) for cell viability readout that measures cytotoxicity. After 1 h incubation at 37 C/5% CO2 the fluorescence intensity was measured using a ViewLux (PerkinElmer, Shelton, CT) plate reader."}
{"molecule": "Nc1ccc(N=Nc2ccc(-c3ccc(N=Nc4c(S(=O)(=O)O)cc5cc(S(=O)(=O)O)c(N=Nc6ccccc6)c(O)c5c4N)cc3)cc2)c(N)c1", "Potency": "inactive"}
{"molecule": "COS(=O)(=O)c1ccc(C)cc1", "Potency": "inactive"}
{"molecule": "ClC1=C(Cl)[C@]2(Cl)[C@@H]3[C@@H](Cl)[C@@H](Cl)C[C@@H]3[C@@]1(Cl)C2(Cl)Cl", "Potency": "inactive"}
{"molecule": "CN(C)C(=O)C(c1ccccc1)c1ccccc1", "Potency": "inactive"}
{"molecule": "CCNc1nc(Cl)nc(NC(C)(C)C#N)n1", "Potency": "inactive"}
{"molecule": "ClC1=C(Cl)C2(Cl)C3C(Cl)C(Cl)CC3C1(Cl)C2(Cl)Cl", "note": "(stereo not given)", "Potency": "30.5 µM (active) and 43.3 µM (active)"}
{"molecule": "CCCC1COC(Cn2cncn2)(c2ccc(Cl)cc2Cl)O1", "note": "(stereo not given)", "Potency": "inactive"}
{"molecule": "Nc1ccc(-c2ccccc2)cc1", "Potency": "inactive"}
{"molecule": "CC(NC(C)(C)C)C(=O)c1cccc(Cl)c1", "note": "(stereo not given)", "Potency": "inactive"}
{"molecule": "N#CCC#N", "Potency": "inactive"}
{"molecule": "OCC(O)CO", "Potency": "inactive"}
{"molecule": "Oc1ccc(Cl)cc1Cc1ccccc1", "Potency": "43.3 µM (active) and 31 µM (active)"}
{"molecule": "Nc1ccc(Cl)cc1", "Potency": "inactive"}
{"molecule": "CCCCCCCCCCCCCCCCCC(=O)O", "Potency": "inactive"}
{"molecule": "c1ccc2c(c1)oc1ccccc12", "Potency": "inactive"}
{"molecule": "CC(C)c1ccc(NC(=O)N(C)C)cc1", "Potency": "inactive"}
{"molecule": "CCNc1nc(NCC)nc(SC)n1", "Potency": "inactive"}
{"molecule": "CCN(CC)c1ccccc1", "Potency": "inactive"}
{"molecule": "Oc1ccc(C(c2ccc(O)cc2)(C(F)(F)F)C(F)(F)F)cc1", "Potency": "38.4 µM (active) and 54.5 µM (active)"}
{"molecule": "CN1C[C@H](C(=O)N[C@]2(C)O[C@@]3(O)[C@@H]4CCCN4C(=O)[C@H](Cc4ccccc4)N3C2=O)C=C2c3cccc4[nH]cc(c34)C[C@H]21", "Potency": "inactive"}
{"molecule": "CC(O)CN1CCN(CC(=O)[O-])CCN(CC(=O)[O-])CCN(CC(=O)[O-])CC1.[Gd+3]", "note": "(stereo not given)", "Potency": "inactive"}
{"molecule": "CCNc1nc(Cl)nc(NC(C)C)n1", "Potency": "inactive"}
{"molecule": "CC(C)(c1ccc(OCC2CO2)cc1)c1ccc(OCC2CO2)cc1", "note": "(stereo not given)", "Potency": "49.2 µM (active)"}
{"molecule": "Cc1ncc2n1-c1ccc(Cl)cc1C(c1ccccc1F)=NC2", "Potency": "inactive"}
{"molecule": "CN1C(=O)CCS(=O)(=O)C1c1ccc(Cl)cc1", "note": "(stereo not given)", "Potency": "inactive"}
{"molecule": "CCC(=O)C(CC(C)N(C)C)(c1ccccc1)c1ccccc1", "note": "(stereo not given)", "Potency": "inactive"}
{"molecule": "NC1(c2ccccc2)CCCCC1", "Potency": "inactive"}
{"molecule": "CN1CCC(N(Cc2ccccc2)c2ccccc2)CC1", "Potency": "inactive"}
{"molecule": "ClC(Cl)(Cl)C(Cl)(Cl)Cl", "Potency": "inactive"}
{"molecule": "CCCCC(CC)COC(=O)Cl", "note": "(stereo not given)", "Potency": "inactive"}
{"molecule": "CC(=O)/C=C/c1ccccc1", "Potency": "inactive"}
{"molecule": "O=C(O)C(Cl)Br", "note": "(stereo not given)", "Potency": "inactive"}
{"molecule": "ClCOCCl", "Potency": "inactive"}
{"molecule": "O=C(O)c1ccccc1O", "Potency": "inactive"}
{"molecule": "CC(C)N(C(=O)CCl)c1ccccc1", "Potency": "54.5 µM (active)"}
{"molecule": "CCC(C)C(C)(COC(N)=O)COC(N)=O", "note": "(stereo not given)", "Potency": "inactive"}
{"molecule": "CCC(C)(C#N)N=NC(C)(C#N)CC", "note": "(stereo not given)", "Potency": "inactive"}
{"molecule": "CN(C)C(=O)Nc1ccc(Cl)cc1", "Potency": "inactive"}
{"molecule": "O=C1c2ccccc2C(=O)N1SC(Cl)(Cl)Cl", "Potency": "24 µM (active)"}
{"molecule": "Cc1cc(-c2cc(C)c(N)c(C)c2)cc(C)c1N", "Potency": "inactive"}
